Common to all, as to test: NCI-60 one-dose screen, 48 h (100 = growth as untreated, 0 = no growth, -100 = all killed)
Common to all, as to settings: 10 µM unless noted

Assay [1] deals with HCT-15 colon.
In assay [2] the test system is HT29 colon.
In assay [3] the test system is SNB-75 CNS.
Assay [4] deals with SNB-19 CNS.
In assay [5] the test system is U251 CNS.
The test system of assay [6] is PC-3 prostate.
In assay [7] the test system is SK-MEL-5 melanoma.
Assay [8] relates to UACC-62 melanoma.
In assay [9] the test system is LOX IMVI melanoma.
Assay [10] has as its system SK-MEL-28 melanoma.

This is part of a sample that, as a whole, favours compounds with a hit. Of some 83,000 tested, about 20% had one in any assay.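 Compound tested at a single concentration for 48 hours in 96-well plates; a percent growth value below 10 was scored as active.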 A number with no mark means an inactive call. Calls of active or inactive are those of the source.

As for `COc1cccc(C(=O)OCCn2nc3c4c(cccc42)C(=O)c2ccccc2-3)c1O`, the growth in [1] was 28%; in [2] it was 79.3%; in [3], 22.8%; in assay [4], 38.3%; in assay [5], 33.9%; in [6], 20.5%. Also, the growth in assay [7] is 36.4%; in [8], 31.3%; in [9], 37.6%; in assay [10] it was 72.5%.
On to `C=C(C)[C@@H]1CC[C@]2(C(=O)OCCOCCOCC[P+](c3ccccc3)(c3ccccc3)c3ccccc3)CC[C@]3(C)[C@H](CC[C@@H]4[C@@]5(C)CC[C@H](C)C(C)(C)[C@@H]5CC[C@]43C)[C@@H]12`, for which the growth is -86.7% (active) in [1]; -81.6% (active) in assay [2]; -90% (active) in assay [3]; -72.2% (active) in assay [4]; -83.5% (active) in [5]; -84.9% (active) in [6]. The growth in assay [7] was -98% (active); in [8] it was -77.8% (active); in [9], -86.3% (active); in assay [10], -80% (active).
On to `O=[N+]([O-])c1ccc(Oc2ccc(-c3ccccc3)cc2)cc1`, for which the growth in assay [1] was 81.8%; in assay [2], 76.6%; in assay [3], 93.5%; in assay [4], 94%; in assay [5] it was 88.5%; in [6], 75.8%. Moreover, the growth in [7] is 88.2%; in [8] it was 63%; in assay [9], 96.3%; in assay [10], 105%.
As for `O=C1NN(c2ccccc2)C(c2ccc(Cl)cc2)N2CCC[C@H]12` (stereo not given in full), the growth is 92.9% in [1]; 101% in [2]; 75.6% in [3]; 94.6% in assay [4]; 101% in assay [5]; 99.6% in assay [6]. Further, the growth in assay [7] was 96.1%; in assay [8], 87.3%; in assay [9] it was 87.8%; in assay [10], 104%.
As for `Cc1cccc2nc3c(n12)C(=O)C(=O)c1ccccc1-3`, the growth in assay [1] was 40.8%; in assay [2], 78%; in assay [3], 136%; in assay [4] it was 61.3%; in [5] it was 43%; in assay [6] it was 40.2%. Besides, the growth in assay [7] is 30.2%; in [8], -57.4% (active); in [9] it was 6.44% (active); in [10], 85.7%.
`C#C[C@@]1(O)[C@@H](CO)O[C@@H](n2ccc3c(N)ncnc32)[C@@H]1O`: the growth was 2.94% (active) in [1]; 2.83% (active) in assay [2]; -25.6% (active) in [3]; 7.29% (active) in assay [4]; 3.15% (active) in [5]; -21.4% (active) in assay [6]. Further, the growth was -52.7% (active) in assay [7], -16.5% (active) in assay [8], -68.6% (active) in assay [9] and 63.6% in [10].
As for `O=C1CC23OC4ON=C(Br)C4C2C(O)c2ccccc2N13` (stereo not given), the growth in [1] is 99%; in assay [2], 90.5%; in assay [3], 79.9%; in assay [4] it was 105%; in assay [5] it was 110%; in [6], 94.4%. Moreover, the growth in assay [7] was 111%; in assay [8], 94.3%; in [9], 88.8%; in assay [10], 114%.
In the case of `O=C(/C(=C/c1ccc([N+](=O)[O-])cc1)SCc1ccccc1)c1ccc(Cl)cc1`, the growth in assay [1] is 34.3%; in [2], 52%; in [3], 85%; in [4], 70.6%; in assay [5], 61.6%; in assay [6], 60.9%. In addition, the growth in assay [7] was 73%; in assay [8] it was 9.57% (active); in assay [9] it was 32.6%; in assay [10], 94.6%.
Take `CCOc1ccccc1C(=O)/C=C/c1cc2ccccc2[nH]c1=O`: the growth in assay [1] was -58.9% (active); in assay [2], -44.6% (active); in assay [3] it was 21%; in assay [4] it was -72.9% (active); in [5], -92.2% (active); in [6], 14.9%. The growth in assay [7] was -78.3% (active); in assay [8], -65.3% (active); in [9], -81.8% (active); in [10] it was -3.66% (active).
For the compound `CN1CC=C(c2cc(NC(=O)Nc3ccc(Oc4ccnc(NC(=O)C5CC5)c4)c(F)c3)cc(C(F)(F)F)c2)CC1`, the growth is 5.35% (active) in assay [1]; -13.6% (active) in assay [2]; -76.4% (active) in assay [3]; 2.04% (active) in assay [4]; -1.77% (active) in assay [5]; 3.71% (active) in assay [6]. In addition, the growth in assay [7] was -43.9% (active); in assay [8], -22.1% (active); in assay [9] it was -46.5% (active); in assay [10], -1.25% (active).
Turning to `O=C1CCC23OC(c4ccccc4N12)C(O)C(O)C3O` (stereo not given), the growth is 109% in assay [1]; 91.6% in [2]; 113% in [3]; 101% in [4]; 105% in assay [5]; 95.6% in assay [6]. Besides, the growth in assay [7] was 111%; in assay [8] it was 98.5%; in assay [9] it was 100%; in [10], 118%.
In the case of `CCC1=C[C@H]2CN(CCc3c([nH]c4ccccc34)[C@@](C(=O)OC)(c3cc4c(cc3OC)N(C)[C@H]3[C@@](O)(C(=O)OC)[C@H](OC(C)=O)[C@]5(CC)[C@@H]6C[C@@H]6CN6CC[C@]43[C@@H]65)C2)C1`, the growth in assay [1] was 7.44% (active); in assay [2], -18.4% (active); in assay [3] it was -3.68% (active); in assay [4], 21.1%; in [5] it was 13%; in assay [6], 29.4%. The growth in assay [7] is -25.5% (active); in assay [8] it was 17%; in assay [9], 17%; in assay [10] it was 58.5%.
Turning to `CCOC(=O)c1c(C)nc2c(c1N)/C(=C/c1ccc[nH]1)C(=O)N2Cc1ccc(C(F)(F)F)cc1`, the growth in [1] is 68.8%; in assay [2], 70%; in assay [3] it was 25.3%; in [4] it was 36.3%; in assay [5], 25.2%; in assay [6] it was 52.1%. The growth is 82.2% in [7], 81.8% in assay [8], 56.7% in [9] and 89.6% in assay [10].

Source of the values: PubChem BioAssay (NCI).
